The panel holds about 83,000 compounds, 20% with a hit somewhere; the sample as a whole holds those more often.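 Treatment: one concentration, 48 hours, 96-well format. Scoring: percent growth, with anything below 10 considered active.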 The source made the active and inactive calls.
tested on: MCF7 breast; experiment: NCI-60 one-dose screen, 48 h (100 = growth as untreated, 0 = no growth, -100 = all killed); settings: 10 µM

| SMILES | growth |
| --- | --- |
| C=CCN(CC=C)C(=O)[C@H](CC)[C@@H]1CC[C@@H](C)[C@@H]([C@H](C)[C@@H](O)[C@@H](C)C(=O)[C@H](CC)C2O[C@]3(C=C[C@@H](O)[C@]4(CC[C@@](C)([C@H]5CC[C@](O)(CC)[C@H](C)O5)O4)O3)[C@H](C)C[C@@H]2C)O1 (stereo not given in full) | 1.92% (active) |
| O=C1CCn2c1c(O)c1ccccc1c2=O | 94.8% (inactive) |
| COc1ccc(-c2cc(-c3ccccc3)nc(SCCCCCCC(=O)NO)n2)cc1 | 30.4% (inactive) |
| Cc1ccc(NC(=S)NNC(=S)Nc2ccc(C)cc2)cc1 | 29.3% (inactive) |
| c1cncc(-c2csc(-c3c[nH]c4ccccc34)n2)c1 | 77.3% (inactive) |
| CN(C)CCOc1cccc(-c2nc3sccn3c2-c2ccnc(S(C)(=O)=O)n2)c1 | 88.3% (inactive) |
| CC(C)(C)c1ccc(S(=O)(=O)N[C@H]2CC[C@H]3[C@@H]4CCc5cc(OS(=O)(=O)O)ccc5[C@H]4CC[C@]23C)cc1 | 15.3% (inactive) |
| Nc1nccc(OCCO)n1 | 91.2% (inactive) |
| CC(C)c1ccc(C(C)C(=O)N(CC2=C(C(C)c3ccccn3)c3ccccc3C2)C(C)C)cc1 (stereo not given) | 19.9% (inactive) |
| Cc1c2cnccc2c(C)c2c1c1cc(O)ccc1n2C(C)C | -3.2% (active) |
| CCc1ccc(C2=NN(c3ccc(S(C)(=O)=O)cc3)C(=O)CC2)cc1 | 26% (inactive) |
| COc1cc2c(cc1NC(=O)C(Cl)Cl)-c1ccc(NC(=O)C(Cl)Cl)cc1C2 | -3.08% (active) |
| COc1cc(/C=C2\CCCC3=C2NC(N)=NC3c2cc(OC)c(OC)c(OC)c2)cc(OC)c1OC (stereo not given) | 43% (inactive) |
| COc1ccc(-c2nn(-c3cccc(Cl)c3)cc2-c2cc(-c3ccccc3)[nH]c(=O)c2C#N)cc1 | 52.9% (inactive) |
| CC(C)(C)OC(=O)N1CCc2c(sc3ncnc(N/N=C/c4ccccc4Br)c23)C1 | -12% (active) |
| COc1ccc(-c2nn(-c3cccc(Cl)c3)cc2-c2nc(N)[nH]c(=O)c2C#N)cc1 | 51% (inactive) |
| COc1ccc(-c2cc(-c3ccc(Cl)cc3)nc(SCCCC(=O)NO)n2)cc1 | 0.343% (active) |
| COc1ccc(-c2nn(-c3cccc(Cl)c3)cc2-c2c(C#N)c(=O)n3[nH]c(-c4ccccc4)nc3c2C#N)cc1 | 63.4% (inactive) |
| Cc1ccc(-n2c(C)nn3c(=O)c4c5c(sc4nc23)CN(C)CC5)cc1 | 92.3% (inactive) |
| CCn1c(CSc2nc3ccccc3c(=O)n2CCc2ccccc2)n[nH]c1=S | 84% (inactive) |

| SMILES | growth |
| --- | --- |
| COc1cc2cc(Oc3ccc(NC(=O)Nc4ccc(Cl)c(Cl)c4)cc3)c(C)nc2cc1OC | 13.8% (inactive) |
| CCOC(=O)c1sc2ncnc(Nc3ccc4c(cnn4C(=O)Nc4ccc(C)c(Cl)c4)c3)c2c1C | 87.8% (inactive) |
| CN1CCc2c(sc3nc4n(-c5ccc(Cl)cc5)c(=O)[nH]n4c(=O)c23)C1 | 91.7% (inactive) |
| COc1cc2c3c(n(C4CCN(C)CC4)c(=O)c2cc1OC)-c1cc2c(cc1C3=O)OCO2 | 24.8% (inactive) |
| CCOC(=O)CSc1nc(-c2cc(OC)ccc2OC)cc(-c2ccc(OC)cc2)c1C#N | 71.7% (inactive) |
| CC(C)N(CCOc1ccc(-c2nc3sccn3c2-c2ccnc(S(C)(=O)=O)n2)cc1)C(C)C | 82.5% (inactive) |
| N#Cc1ccc(C(=O)CSc2nccc(Nc3ccc(C(=O)O)cc3)n2)cc1 | 91.3% (inactive) |
| O=C(CNc1nnc(-c2cccnc2SCc2ccccc2)s1)Nc1nc(Cl)cc(Cl)n1 | 89.1% (inactive) |
| COc1ccc(N(C)c2ncnc3occ(C)c23)cc1 | 9.66% (active) |
| COC(=O)C1OC1c1cc([N+](=O)[O-])ccc1OC (stereo not given) | 89.3% (inactive) |
| N#Cc1c(-c2ccc(Cl)cc2)cc(-c2cc(O)ccc2O)nc1N | 4.41% (active) |
| CN(C)CCN(Cc1ccccc1)c1ccc2ccccc2n1 | 86.7% (inactive) |
| COC(=O)c1c[nH]c2cc(OC(C)C)c(OC(C)C)cc2c1=O | 84.8% (inactive) |
| C=C/C(C)=C/C[C@]1(C)[C@H](C)[C@@H](OC(=O)CCC)[C@H](O)[C@@]23C(=C[C@H](OC)C[C@@H]12)[C@@H](OC(=O)CCC)O[C@H]3OC(C)=O | 9.34% (active) |
| O=C(Nc1cc([N+](=O)[O-])c2[nH]c(=O)c3ccccc3c2c1)C(F)(F)F | 82% (inactive) |
| Nc1nc(Cl)nc2c1ncn2C1O[C@H](CO)[C@@H](O)[C@@H]1F (stereo not given in full) | 30.7% (inactive) |
| C#CC(C)(O)[C@@H]1C[C@H](CC(=O)O)C1(C)C (stereo not given in full) | 94% (inactive) |
| COc1ccc(-c2nn(-c3cccc(Cl)c3)cc2/C=C2\NC(=S)N(c3ccc(Cl)cc3)C2=O)cc1 | 19.3% (inactive) |
| COc1ccc2c(c1)OC(N)=C(C#N)C2c1cc(OC)c(OC)c(OC)c1 (stereo not given) | 13.3% (inactive) |
| IC(I)I | 100% (inactive) |

tested on: HCT-116 colon; experiment: as above; settings: 10 µM

| SMILES | growth |
| --- | --- |
| C=CCN(CC=C)C(=O)[C@H](CC)[C@@H]1CC[C@@H](C)[C@@H]([C@H](C)[C@@H](O)[C@@H](C)C(=O)[C@H](CC)C2O[C@]3(C=C[C@@H](O)[C@]4(CC[C@@](C)([C@H]5CC[C@](O)(CC)[C@H](C)O5)O4)O3)[C@H](C)C[C@@H]2C)O1 (stereo not given in full) | 9.64% (active) |
| O=C1CCn2c1c(O)c1ccccc1c2=O | 107% (inactive) |
| COc1ccc(-c2cc(-c3ccccc3)nc(SCCCCCCC(=O)NO)n2)cc1 | 25.1% (inactive) |
| Cc1ccc(NC(=S)NNC(=S)Nc2ccc(C)cc2)cc1 | 34.5% (inactive) |
| c1cncc(-c2csc(-c3c[nH]c4ccccc34)n2)c1 | 82.6% (inactive) |
| CN(C)CCOc1cccc(-c2nc3sccn3c2-c2ccnc(S(C)(=O)=O)n2)c1 | 92.6% (inactive) |
| CC(C)(C)c1ccc(S(=O)(=O)N[C@H]2CC[C@H]3[C@@H]4CCc5cc(OS(=O)(=O)O)ccc5[C@H]4CC[C@]23C)cc1 | 26.8% (inactive) |
| Nc1nccc(OCCO)n1 | 97.8% (inactive) |
| CC(C)c1ccc(C(C)C(=O)N(CC2=C(C(C)c3ccccn3)c3ccccc3C2)C(C)C)cc1 (stereo not given) | 11.1% (inactive) |
| Cc1c2cnccc2c(C)c2c1c1cc(O)ccc1n2C(C)C | -49.4% (active) |
| CCc1ccc(C2=NN(c3ccc(S(C)(=O)=O)cc3)C(=O)CC2)cc1 | 15.7% (inactive) |
| COc1cc2c(cc1NC(=O)C(Cl)Cl)-c1ccc(NC(=O)C(Cl)Cl)cc1C2 | -61% (active) |
| COc1cc(/C=C2\CCCC3=C2NC(N)=NC3c2cc(OC)c(OC)c(OC)c2)cc(OC)c1OC (stereo not given) | -81.6% (active) |
| COc1ccc(-c2nn(-c3cccc(Cl)c3)cc2-c2cc(-c3ccccc3)[nH]c(=O)c2C#N)cc1 | 15.6% (inactive) |
| CC(C)(C)OC(=O)N1CCc2c(sc3ncnc(N/N=C/c4ccccc4Br)c23)C1 | 41.6% (inactive) |
| COc1ccc(-c2nn(-c3cccc(Cl)c3)cc2-c2nc(N)[nH]c(=O)c2C#N)cc1 | 58% (inactive) |
| COc1ccc(-c2cc(-c3ccc(Cl)cc3)nc(SCCCC(=O)NO)n2)cc1 | 8.41% (active) |
| COc1ccc(-c2nn(-c3cccc(Cl)c3)cc2-c2c(C#N)c(=O)n3[nH]c(-c4ccccc4)nc3c2C#N)cc1 | 87.3% (inactive) |
| Cc1ccc(-n2c(C)nn3c(=O)c4c5c(sc4nc23)CN(C)CC5)cc1 | 93.5% (inactive) |
| CCn1c(CSc2nc3ccccc3c(=O)n2CCc2ccccc2)n[nH]c1=S | 65.5% (inactive) |

| SMILES | growth |
| --- | --- |
| COc1cc2cc(Oc3ccc(NC(=O)Nc4ccc(Cl)c(Cl)c4)cc3)c(C)nc2cc1OC | 10.5% (inactive) |
| CCOC(=O)c1sc2ncnc(Nc3ccc4c(cnn4C(=O)Nc4ccc(C)c(Cl)c4)c3)c2c1C | 88.9% (inactive) |
| CN1CCc2c(sc3nc4n(-c5ccc(Cl)cc5)c(=O)[nH]n4c(=O)c23)C1 | 89.1% (inactive) |
| COc1cc2c3c(n(C4CCN(C)CC4)c(=O)c2cc1OC)-c1cc2c(cc1C3=O)OCO2 | 40.8% (inactive) |
| CCOC(=O)CSc1nc(-c2cc(OC)ccc2OC)cc(-c2ccc(OC)cc2)c1C#N | 67.3% (inactive) |
| CC(C)N(CCOc1ccc(-c2nc3sccn3c2-c2ccnc(S(C)(=O)=O)n2)cc1)C(C)C | 61.5% (inactive) |
| N#Cc1ccc(C(=O)CSc2nccc(Nc3ccc(C(=O)O)cc3)n2)cc1 | 108% (inactive) |
| O=C(CNc1nnc(-c2cccnc2SCc2ccccc2)s1)Nc1nc(Cl)cc(Cl)n1 | 106% (inactive) |
| COc1ccc(N(C)c2ncnc3occ(C)c23)cc1 | -11.9% (active) |
| COC(=O)C1OC1c1cc([N+](=O)[O-])ccc1OC (stereo not given) | 102% (inactive) |
| N#Cc1c(-c2ccc(Cl)cc2)cc(-c2cc(O)ccc2O)nc1N | 19.8% (inactive) |
| CN(C)CCN(Cc1ccccc1)c1ccc2ccccc2n1 | 90.4% (inactive) |
| COC(=O)c1c[nH]c2cc(OC(C)C)c(OC(C)C)cc2c1=O | 102% (inactive) |
| C=C/C(C)=C/C[C@]1(C)[C@H](C)[C@@H](OC(=O)CCC)[C@H](O)[C@@]23C(=C[C@H](OC)C[C@@H]12)[C@@H](OC(=O)CCC)O[C@H]3OC(C)=O | -70.3% (active) |
| O=C(Nc1cc([N+](=O)[O-])c2[nH]c(=O)c3ccccc3c2c1)C(F)(F)F | 56.5% (inactive) |
| Nc1nc(Cl)nc2c1ncn2C1O[C@H](CO)[C@@H](O)[C@@H]1F (stereo not given in full) | 25.3% (inactive) |
| C#CC(C)(O)[C@@H]1C[C@H](CC(=O)O)C1(C)C (stereo not given in full) | 106% (inactive) |
| COc1ccc(-c2nn(-c3cccc(Cl)c3)cc2/C=C2\NC(=S)N(c3ccc(Cl)cc3)C2=O)cc1 | 0.814% (active) |
| COc1ccc2c(c1)OC(N)=C(C#N)C2c1cc(OC)c(OC)c(OC)c1 (stereo not given) | 3.4% (active) |
| IC(I)I | 106% (inactive) |
